Values joined by “and” are separate entries in the source; they are usually repeats but may differ in a detail not shown here. Equal values may be shown once. Results filed as inconclusive are left out. Some compounds were tested as several samples or in several runs, with calls that do not always agree. Active and inactive are the calls of the source. The calls were made as follows: active = hit-call score of the fitted dose curve at least 0.9, where 1 is the maximum; inconclusive = response in the unintended direction; inactive = score below 0.9.
Experiment: TOX21_p53_BLA_p4_viability: Viability Assessment in the Tox21 HCT-116 p53 Agonism Beta-lactamase Assay, Phase 4 (AID 2283597);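 also: hits lower the luminescence signal meaning cytotoxicity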
Description: TOX21_p53_BLA_p4 is a cell-based, single-readout assay that uses HCT116, a human intestinal cell line, […] in a 1536-well plate.TOX21_p53_BLA_p4_viability is an assay readout measuring cellular ATP content and detected with CellTiter-Glo Luciferase-coupled ATP quantitation.TOX21_p53_BLA_p4_viability used a type of viability reporter where loss-of-signal activity can be used to understand changes in the cell viability. Furthermore, this assay endpoint can be referred to as a secondary readout, because this assay has produced multiple assay endpoints where this one serves a viability function. To generalize the intended target to other relatable targets, this assay endpoint is annotated to the cell cycle intended target family, where the subfamily is cytotoxicity.
Thawing Method: Place 14 mL of pre-warmed thaw medium into a 15 mL of conical tub. Remove the vial of cells to be thawed from liquid nitrogen and thaw rapidly by placing at 37C in a water bath with gentle agitation for 1-2 minutes. Decontaminate the vial by wiping with 70% ethanol before opening in a biological safety cabinet. Transfer the vial contents drop-wise into 14 mL of thaw medium in a sterile 15-mL conical tub. Centrifuge cells at 900 rpm for 4 minutes and resuspend in thaw medium. Transfer contents to the T75 tissue culture flask containing Thaw Medium and place flask in a humidified 37C/5% CO2 incubator. Switch to growth medium at first passage.Propagation Method: Aspirate medium, rinse once in DPBS, add 0.25% Trypsin/EDTA and swirl to coat the cell evenly. Add an equal volume of Growth Medium to inactivate Trypsin after 2-3 minutes incubation at 37C. Centrifuge cells at 900 rpm for 4 minutes and resuspend in growth medium. Cell should be passage or fed at least twice a week.Assay Protocol: Harvest cells from culture in growth medium and resuspend in assay medium. 2.2 Dispense 4000 cells/5 uL/well into 1536-well black/clear bottom plates using a Multidrop dispenser. After the cells were incubated at 37C for 5 hours, 23 nL of compounds dissolved in DMSO were transferred to the assay plate by a PinTool resulting in a 217-fold dilution. Incubate the plates for 16 hours at 37C, 5% CO2. Add 1 uL of 6X LiveBLAzer FRET B/G (CCF4-AM) Substrate Mixture to each well using a BioRAPTR dispenser and incubate the plates at room temperature for 2 hours. Measure fluorescence intensity at 460 and 530 nm emission and 405 nm excitation by an Envision detector. Data is expressed as the ratio of 460nm/530nm emissions. Add 4 uL of Cell-titer Glo to each well using BioRAPTR and incubate the plates at room temperature for […]. For cell viability readout that measures cytotoxicity, 4 ul/well of CellTiter-Glo reagent was added into the assay plates using a Flying Reagent Dispenser. After 30 min incubation at room temperature, the luminescence intensity in the plates was measured using a ViewLux plate reader.

SMILES	outcome	AC50
[Na+]	inactive	
CC(CO)c1ccccc1 (stereo not given)	inactive	
CCCCOCCOCCO	inactive	
CC(C)Cc1ccccc1	inactive	
CCc1cccc(O)c1	inactive	
CC(C)C(=O)OCC=Cc1ccccc1	inactive	
C=CC(=O)OCCCCCC	inactive	
CCNC(=S)NCC	inactive	
CC(=O)c1cccnc1	inactive	
O=C(Nc1cccc(Cl)c1)OCC#CCCl		56.1 µM (active)
CC(C)COC(=O)c1ccccc1O	inactive	
CCCCC1CCCCC(=O)O1 (stereo not given)	inactive	
CN1CCc2cccc3c2[C@H]1Cc1ccc(O)c(O)c1-3	inactive	35.5 µM (active) and 44.9 µM (active)
CC/C=C\CCOC(=O)C(C)C	inactive	
CCCc1ccc(O)cc1	inactive	
CCCCCCCCCCCCCC(=O)OCC	inactive	
CC/C(=C(\c1ccccc1)c1ccc(OCCN(C)C)cc1)c1ccccc1	inactive	22.9 µM (active) and 46.5 µM (active) and 32.3 µM (active)
CC1=CC[C@@H]2C[C@H]1C2(C)C	inactive	
CCCCCCCC1CCCC1=O (stereo not given)	inactive	

SMILES	outcome	AC50
Cc1cccc(O)c1	inactive	
CC(=O)OC/C=C(C)/C=C/C=C(C)/C=C/C1=C(C)CCCC1(C)C	inactive	
CCOc1ccc(NC(C)=O)cc1	inactive	
CCCCCCCCCCOC(=O)c1ccccc1C(=O)OCCCCCCCC	inactive	
CC1=CCC(C(C)(C)O)CC1 (stereo not given)	inactive	
N#CCCCC(C#N)CCC#N (stereo not given)	inactive	
FC(F)(F)c1ccc(Cl)c(Cl)c1	inactive	
CNC(=C[N+](=O)[O-])NCCSCc1ccc(CN(C)C)o1	inactive	
O=S(=O)(O)c1cc(O)c(O)c(S(=O)(=O)O)c1	inactive	
CN(C)CCCNCCCN(C)C	inactive	
C=C(C)C(=O)OCCN(C)C	inactive	
CCC(=O)OC(C)(C)C1CC=C(C)CC1 (stereo not given)	inactive	
COc1ccccc1O	inactive	
CC(=O)CCc1ccc(O)cc1	inactive	
Nc1cc([N+](=O)[O-])ccc1C(=O)O	inactive	
O=C(C=Cc1ccccc1)OCCCc1ccccc1	inactive	
CCCCC/C=C\C=C\C(=O)OCC		66.6 µM (active)
COc1ccc(OC)cc1	inactive	
CCCCCCCCCO	inactive	
